This is a sample that favours compounds with a hit; in the whole collection about 3.7% have one here.
MazEF act: MazEF (E. coli) toxin RNase activation; P0AE70; FAM/BHQ RNA-DNA oligo cleavage fluorescence, 5 h; activation, % at 20 µM; 0.32% of 350,000 active; AID 504720; in the data active = activation above about 50%
Autofluor counter: counter-screen for toxin protease inhibitors: compound fluorescence; compound autofluorescence counterscreen, microsphere flow cytometry; hits give high values; fluorescence intensity (test concentration not listed); 3.1% of 360,000 active; AID 624483; in the data active = fluorescence intensity above about 16000; inconclusive = no clear call, values can overlap the other calls
BoNT-F LC inh: inhibitors of Botulinum neurotoxin F light chain protease | 0.22% of 360,000 active | inhibition, % at 10 µM | Multiplex microsphere protease cleavage assay, flow cytometry; in the data active = inhibition above about 35%, passing the limit was not always enough; inconclusive = no clear call, values can overlap the other calls; note: plate controls were buffer without enzyme for full effect and enzyme alone for no effect
BoNT-A LC inh2: BoNT A light chain protease inhibition. multiplex microsphere protease substrate cleavage, flow cytometry. inhibition, % at 10 µM. 0.17% of 360,000 active. AID 588499; note: plate controls were buffer without enzyme for full effect and enzyme alone for no effect
Anthrax LF inh2: inhibitors of Bacillus anthracis lethal factor protease. 0.12% of 360,000 active. inhibition, % at 10 µM. multiplex microsphere protease cleavage assay, LF; note: plate controls were buffer without enzyme for full effect and enzyme alone for no effect
Target sequence (P15917 whole entry, looked up): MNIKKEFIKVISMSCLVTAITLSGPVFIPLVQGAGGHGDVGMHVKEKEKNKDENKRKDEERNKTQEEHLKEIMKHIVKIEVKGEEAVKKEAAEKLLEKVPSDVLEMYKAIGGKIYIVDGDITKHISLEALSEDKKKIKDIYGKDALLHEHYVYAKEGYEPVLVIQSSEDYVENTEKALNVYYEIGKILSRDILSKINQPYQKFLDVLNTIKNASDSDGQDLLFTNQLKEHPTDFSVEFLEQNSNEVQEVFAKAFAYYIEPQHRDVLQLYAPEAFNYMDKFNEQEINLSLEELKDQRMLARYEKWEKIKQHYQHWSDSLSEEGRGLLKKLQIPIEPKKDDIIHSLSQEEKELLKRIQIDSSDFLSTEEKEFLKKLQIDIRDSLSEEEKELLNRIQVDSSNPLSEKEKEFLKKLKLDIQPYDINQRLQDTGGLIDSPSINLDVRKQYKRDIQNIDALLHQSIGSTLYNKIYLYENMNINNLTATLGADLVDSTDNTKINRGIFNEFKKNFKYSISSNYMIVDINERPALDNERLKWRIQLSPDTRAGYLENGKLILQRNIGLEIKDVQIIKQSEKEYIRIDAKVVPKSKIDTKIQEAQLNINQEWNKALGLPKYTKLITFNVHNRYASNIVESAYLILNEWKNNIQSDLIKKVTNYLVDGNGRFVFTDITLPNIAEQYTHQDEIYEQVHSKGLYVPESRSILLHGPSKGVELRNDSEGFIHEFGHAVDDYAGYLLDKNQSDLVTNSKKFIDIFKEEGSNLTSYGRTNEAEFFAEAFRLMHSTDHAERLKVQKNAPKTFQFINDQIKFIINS
The depositor's hits bear a star; ? = inconclusive; · = no result given. Cut-off read from the data, not from the text of the source, unless noted: active = inhibition above about 30%; inconclusive = no clear call, values can overlap the other calls; inactive = below that.

SMILES	MazEF act	Autofluor counter	BoNT-F LC inh	BoNT-A LC inh2	Anthrax LF inh2
CC(C)C(NC=C1C(=O)OC(C)(C)OC1=O)C(=O)O (configuration not stated)	6	16608*	-5	?	-2
C#CCn1c(=NC(=O)c2ccc(S(=O)(=O)N3CCc4ccccc4C3)cc2)sc2cc(S(N)(=O)=O)ccc21	-36	9005	0	0	5
CCOc1cc(-c2nc(-c3ccc(C)nc3OCC)no2)cc(OCC)c1OCC	0	23089*	-1	?	-6
CC(C)C(Cl)=NOC(=O)Nc1ccc(S(N)(=O)=O)cc1	6	3770	2	-1	-7
Cc1nc(NC(=O)c2ccccc2)sc1-c1csc(NCCc2ccccc2)n1	-2	25254*	2	4	2
Cc1ccc(C)c(S(=O)(=O)NC(C)C(=O)Nc2ccc(-c3nc4ccccc4s3)cc2)c1 (configuration not stated)	52*	2588	-3	1	6
CC1(C(=O)NS(=O)(=O)c2ccc(Br)cc2)CCN1C(=O)Cc1cccs1 (configuration not stated)	·	4013	-6	-1	-7
O=C(Cn1nnc(-c2ccc(N3CCOCC3)cc2)n1)N1CCOCC1	8	·	·	·	·
CN(C)C(CNC(=O)C1CCN(S(=O)(=O)c2ccc(Cl)cc2)CC1)c1ccccc1 (configuration not stated)	6	4443	20	2	2
Cc1ccc(OC(C)C(=O)N2CCc3ccccc32)c([N+](=O)[O-])n1 (configuration not stated)	3	2789	-5	0	3
CCOc1ccc(N2C(=O)/C(=C/c3ccco3)C(=O)NC2=S)cc1	-13	2781	47*	3	-11
Cc1cc2nc(-c3ccc(Cl)cc3)c(CC(C)(C)C)n2c(C)c1Br	·	6057	6	1	-6
Cc1cc(S(=O)(=O)Nc2ccc3ccccc3c2)c(C)s1	-14	19290*	2	5	-4
CNc1nc2c(c(=O)n(C)c(=O)n2C)n1Cc1ccccc1	-7	21814*	3	2	-1
CCOc1ccc(CNC(=O)C2CCN(c3nnc(C)c4c(C)n(-c5ccc(C)cc5)nc34)CC2)cc1	11	17592*	10	-5	5
O=C(CCN1C(=O)/C(=C\c2cccs2)SC1=S)NC1=NCCS1	10	10667	4	4	5
CC1(C(=O)NC2CCCCCC2)CCC(=O)N1Cc1ccc2c(c1)OCO2 (configuration not stated)	3	16292*	-4	0	-6
Cc1cccc(-c2cnc(C(O)c3ccc(Cl)cc3C)[nH]2)c1 (configuration not stated)	·	3816	-8	-1	-9
C=C(C)CN1C(=O)C(O)(CC(=O)c2ccc3c(c2)OCCO3)c2ccccc21 (configuration not stated)	-2	3347	-8	0	0
CCc1ccc(CNC(=O)C2CCCN(c3nnc(C)c4c(C)n(-c5ccccc5)nc34)C2)cc1 (configuration not stated)	12	20786*	30	0	4
Cc1ccc(S(=O)(=O)ON2C(=O)c3ccccc3C2=O)c(C)c1	1	9145	12	0	-3
N#C/C(=C\c1ccccc1)C(=O)NCc1ccc(F)cc1	-13	5815	1	0	-1
COc1ccc(CCNC(=O)c2ccc3c(=O)n4c(nc3c2)CCC4)cc1OC	10	5077	-4	-4	-3
O=Cc1ccc(N2CCCC2)c([N+](=O)[O-])c1	3	5403	-15	-1	0
Cc1ccc(Cn2ccc(NC(=O)c3cc(-c4cccs4)on3)n2)cc1	-39	25079*	-6	-3	0
SMILES	MazEF act	Autofluor counter	BoNT-F LC inh	BoNT-A LC inh2	Anthrax LF inh2
CC(=O)n1nc(-c2ccccc2)nc1NCc1ccc(F)cc1	-1	4540	-3	-1	-7
COc1cc2nc(/C=C/c3cc(OC)c(OC)c(OC)c3)sc2cc1SC	2	3237	13	54*	21
CCn1c(C(=O)NCc2ccccn2)cc2sccc21	5	17121*	-7	-2	0
O=c1[nH]c(=O)n(Cc2ccccc2Cl)c(O)c1C=Nc1ccc(F)cc1	53*	1920	6	0	1
CC1(C(=O)Nc2cccc3ncccc23)CCN1C(=O)Cc1ccc(-c2ccccc2)cc1 (configuration not stated)	·	3402	-1	0	-6
Cc1cc(C(F)(F)F)nc(SCC(=O)Nc2ccccc2)n1	1	22832*	-4	?	-1
CC(C(=O)NCC1(c2ccccc2)CCOCC1)N1CCOCC1 (configuration not stated)	-14	4182	-2	0	0

Bioassay records as filed in PubChem BioAssay.
